Sampled rows, rich in hits. Any-hit rate of the full collection: about 21%.
Pf growth 48h = P. falciparum growth inhibition at 48 hours (one generation); Potency, µM (titrated, usually from 28.7 µM), for inactives: at the highest dose activity change, negative = inhibition, hits mostly inhibitors; P. falciparum luciferase growth in erythrocytes, 48 h; 5.9% of 310,000 active; active = well fitted inhibition curve with a large enough effect; inconclusive = small, poorly fitted or top-dose-only effect, or another doubt; inactive = no such curve, though single readings can be large or run the other way; note: potency is the fitted concentration of half-maximal effect; % is set by controls: 0 for no effect and ±100 for the full control effect
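Compounds are pin-transferred into medium, infected erythrocytes (2% hematocrit, 0.1% parasitemia final) are added, and plates sit one parasite generation at 37 C in 5% CO2. Detection reagent is then added and luminescence measured.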
NS1 inh = blocks influenza NS1 protein function; Potency, µM (highest dose often 46.1 µM), inactives show at the highest dose activity, positive = more growth; 0.4% of 270,000 active; AID 2326; note: potency is the fitted concentration of half-maximal effect; actives are rising curves; nearly all actives have a fitted effect of over 50% in size
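OD600 was taken as the measure of yeast growth restored by compound in an NS1-expressing S. cerevisiae strain. Cells had been washed out of glucose medium and diluted 1:100 into galactose -URA medium, pH 6.0.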
Shiga inhibitor = blocks Shiga toxin action in Vero cells. Vero cells, Shiga toxin protein synthesis inhibition reporter. inhibition, % at 38.7 µM. 9.2% of 290,000 active. AID 2315; in the data active = inhibition mostly above about 28%, no sharp cut-off; inactive = mostly below about 43%; note: 0% is about no effect
Pf growth 96h = P. falciparum growth inhibition at 96 hours; P. falciparum luciferase reporter growth, 96 h; Potency, µM (doses to about 28.7 µM), inactives show at the top dose activity change, negative = inhibition, hits mostly inhibitors; 6.9% of 320,000 active; AID 504834; active = well fitted inhibition curve with a large enough effect; inconclusive = small, poorly fitted or top-dose-only effect, or another doubt; inactive = no such curve, though single readings can be large or run the other way; note: potency is the fitted concentration of half-maximal effect; % is set by controls: 0 for no effect and ±100 for the full control effect
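Two-generation exposure (96 h) targets delayed-death phenotype. Reporter parasites carrying integrated firefly luciferase, in red cells at 2% hematocrit and 0.05% parasitemia final, kept at 37 C, 5% CO2; luminescence loss indicates inhibition.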
SARS PLP yeast = inhibitors of SARS-CoV papain-like protease in yeast. 0.19% of 330,000 active. Potency, µM (doses to about 32.9 µM), without a hit: top-dose activity, positive = growth rescue, hits mostly activators. S. cerevisiae expressing SARS-CoV PLpro, growth rescue; note: potency is the fitted concentration of half-maximal effect; 0% is about no effect; nearly all actives have a fitted effect of over 55% in size
Cycloheximide cs = counter-screen hit for Shiga toxin inhibitors, cycloheximide | max response, % | cell reporter, cycloheximide protein synthesis inhibition counterscreen | AID 2314 | 12% of 300,000 active; in the data active = max response mostly above about 13%, no sharp cut-off; inactive = mostly below about 14%; note: read at 38.3 µM for the half of the compounds with a filed dose; 0% is about no effect
Starred values were filed as active, the others as inactive; i = inactive; ? = inconclusive; · = no result shown; [ ] = remark or other dose. Unless noted, calls come from the whole dose curve.

SMILES	Pf growth 48h	NS1 inh	Shiga inhibitor	Pf growth 96h	SARS PLP yeast	Cycloheximide cs
Cc1ccc2nc(NC(=O)c3ccc(Cl)s3)sc2c1	·	-5%	51*	-102%	6%	25*
Cc1nn(CCCC(=O)NCc2ccco2)c(=O)c2nn(-c3ccccc3)c(C)c12	-22%	-6%	-3	-8%	2%	-1
CC(C)(C)c1cc(=O)n(-c2ccccc2)[nH]1	?	-53%	28	10µM*	-82%	18
O=C(NCC(=O)N1CCN(C(=O)c2ccco2)CC1)c1ccc(Br)cc1	48%	-2%	-4	-37%	-10%	-4
CC1(C)CC(=O)c2sc(NC(=O)CCS(=O)(=O)c3ccccc3)nc2C1	8%	-11%	16	-24%	0%	30*
Cc1ccc(C2C(C#N)=C(N)Oc3cc(N)ccc32)cc1 (configuration not stated)	-3%	-1%	-12	-27%	-3%	-2
COc1ccc(/C=N/NC(=O)c2nc(-c3ccccc3)n(-c3ccccc3)n2)cc1	6%	-22%	-7	?	-22%	-1
CC(C)C1C(=O)CC(c2ccccc2)NC1c1ccccc1 (configuration not stated)	-28%	8%	-9	1.2µM*	1%	-1
Cc1ccc(NC(=O)CSc2nnc3ccccn23)cc1	60%	2%	72*	3%	0%	15
COc1cc2c(cc1OC)CN(c1ncccc1[N+](=O)[O-])CC2	49%	-3%	55*	74%	1%	25*
CCOC(=O)CSc1nnc(N)s1	?	4%	-3	-12%	0%	-1
Cc1ccc(Sc2sc(=O)n(C)c2S(=O)(=O)c2ccc(C)cc2)cc1	26%	·	13	-2%	2%	11
c1ccc2[nH]c(SCc3cn4cccnc4n3)nc2c1	70%	-3%	-5	10%	11%	-3
COC(=O)c1ccc(N=NN2CCOCC2)cc1	187%	4%	34*	13%	?	41*
CCN(C(=O)c1cccc(NC(=O)c2ccccc2)c1)C1CCCCC1	-7%	-7%	39	?	-6%	1
O=C(NCCCn1ccnc1)c1cc(C2CC2)on1	1%	-5%	9	10µM*	1%	-3
CCOc1ccc(-c2nc(C#N)c(N3CCOCC3)o2)cc1	·	-16%	13	?	-11%	1
O=C(CSc1ccsc1[N+](=O)[O-])NCc1ccco1	12µM*	·	10	?	-2%	6
O=C(CNC(=O)c1ccc2c(c1)S(=O)(=O)N=C1CCCCCN12)Nc1ccc(F)c(F)c1	10µM*	·	·	?	-9%	·
CNS(=O)(=O)c1cc(-c2nnc(Nc3ccc(NC(C)=O)cc3)c3ccccc23)ccc1C	10µM*	-14%	-5	?	0%	6
CSc1ccccc1-c1nnc(-c2ccc(Cl)cc2Cl)o1	54%	-9%	30	141%	-15%	24
N#Cc1ccc(N2CCN(C(=O)c3cccc(F)c3)CC2)c(F)c1	-8%	6%	-12	-3%	-19%	-7
O=C1NNC(c2ccccc2)=N/C1=C\c1ccccc1	-12%	-1%	-11	?	0%	-1
COc1ccccc1N1CCN(C(=O)c2cc(-c3ccc(Cl)cc3)on2)CC1	-2%	-11%	4	46%	9%	18
Cc1ccc(Sc2ncccc2C(=O)NCC(c2ccc(F)cc2)N2CCOCC2)cc1C (configuration not stated)	12µM*	·	·	?	-7%	·
SMILES	Pf growth 48h	NS1 inh	Shiga inhibitor	Pf growth 96h	SARS PLP yeast	Cycloheximide cs
COc1ccc(NC(C)=O)cc1S(=O)(=O)N1CCN(Cc2cccs2)CC1	-21%	·	·	?	3%	·
O=C(OCC(=O)N1CCCc2ccccc21)c1cccnc1Cl	29%	-2%	24	18%	9%	11
COc1ccc(C([O-])=Nc2ccc[n+](-c3nc4ccccc4nc3NS(=O)(=O)c3ccccc3)c2)cc1	2.6µM*	16%	11	13µM*	1%	-1
Oc1ccccc1C1CCCCC1c1ccccc1 (configuration not stated)	7.4µM*	-42%	-9	?	-12%	2
CC(OC(=O)c1cc(=O)[nH]c2ccccc12)c1ccccc1 (configuration not stated)	12%	-24%	70*	·	-3%	32*
CCN(CCNC(=O)c1ccc(CSc2nc3ccncc3[nH]2)cc1)c1ccccc1	10µM*	-2%	-2	-24%	2%	4
CCn1nc(C(=O)NCC2COc3ccccc3O2)c2ccccc2c1=O (configuration not stated)	-24%	·	·	?	-2%	·
COc1ccc(Cc2nnc(NC(=O)C3CCN(C(=O)c4ccco4)CC3)s2)cc1	?	15%	-6	16%	1%	0
CCCN(CC1CC1)C(=O)COC(=O)c1[nH]c(C)c(C(=O)OCC)c1C	·	-16%	0	12µM*	-2%	14
Fc1cccc(CSc2ccc(-c3ccc4c(c3)OCO4)nn2)c1	14%	1%	11	74%	12%	11
CC(C)CCOc1ccc(C2(C)NC(=O)NC2=O)cc1 (configuration not stated)	?	6%	·	?	5%	9
Cc1sc(NC(=O)CSc2nnc(-c3ccccc3)o2)c(C#N)c1C	20%	-3%	58*	-21%	-7%	33*
O=C(c1cc([N+](=O)[O-])cc([N+](=O)[O-])c1)N1CCOCC1	13%	0%	-9	?	-11%	-8
COc1ccc(C(=O)CNC2=NCCC2)cc1	9%	·	15	-3%	2%	-3
CC(C)c1ccc(/C=C/C(=O)Nc2nn[nH]n2)cc1	39%	·	28	12%	1%	13*
CC1(c2ccc(Cl)cc2)NC(=O)CS1 (configuration not stated)	18%	0%	-11	0.26µM*	-1%	-1
Cc1ccccc1C1CC(=O)Oc2cc(C)c(Cl)c(C)c21 (configuration not stated)	·	·	i	·	·	-1
COc1ccc(-c2nc3ccccn3c2NC2CCCCC2)cc1SC1CCCCC1	12µM*	·	·	?	-1%	·
Cc1cc(OCc2nc(-c3cccs3)no2)cc(C)c1Cl	·	-1%	42*	37%	-17%	37*
Cc1ccc(NC(=O)CN(C)C(=O)COC(=O)c2nc3nccc(C)n3n2)cc1	-10%	·	·	-8%	4%	·
Cc1ccnc(SCC(=O)N2CCc3ccccc32)n1	77%	-5%	73*	290%	1%	32*
Cc1ccc(N2CCN(C3=NC(=O)C(Cc4ccccc4)S3)CC2)cc1 (configuration not stated)	?	-10%	-9	?	1%	-1

From PubChem
